From PubChem BioAssay (NCATS)
Results filed as inconclusive are left out. Active and inactive are the calls of the source. Calls come from the whole dose curve; as a rule, active = well fitted inhibition curve with a large enough effect; inconclusive = small, poorly fitted or top-dose-only effect; inactive = flat fitted curve, though single readings scatter.

How the values were obtained:
Assay in all cases: qHTS profiling for inhibitors of Plasmodium falciparum proliferation (AID 504749); note: nearly all actives have a fitted effect of over 60% in size
Settings in all cases: P. falciparum in erythrocytes, SYBR Green DNA, 72 h; series mostly up to 28.7 µM
CP265 = tested on: CP265
Summary of the method: (§1)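 Readout was DNA-dye fluorescence from lysed cultures, ex 485/em 535 nm. Parasitized red cells had grown 72 h with compound; data scaled between 0.29 uM artemisinin and DMSO wells and corrected using vehicle-only plates.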

CP268 = tested on: CP268
Summary of the method: as §1

CP269 = tested on: CP269
Summary of the method: as §1

CP286 = tested on: CP286
Summary of the method: as §1

CP262 = tested on: CP262
Summary of the method: as §1

CP266 = tested on: CP266
Summary of the method: as §1

CP305 = tested on: CP305
Summary of the method: as §1

CP291 = tested on: CP291
Summary of the method: as §1

CP297 = tested on: CP297
Summary of the method: as §1

Measured: Potency
Potency is the fitted concentration of half-maximal effect.

CC(=O)c1ccc2c(c1)N(CCCN1CCN(CCO)CC1)c1ccccc1S2
active: CP265 11.2 µM | CP268 12 µM | CP269 10.7 µM | CP286 8.91 µM

CCOc1cc(-c2nccc3cc(OC)c(OC)cc23)cc(OCC)c1OCC
active: CP286 8.91 µM

N[C@@H](Cc1cc(I)c(Oc2ccc(O)c(I)c2)c(I)c1)C(=O)O
inactive: CP262 | CP266 | CP268 | CP305

C/C(=C\C(=O)OCCCCCCCCC(=O)O)C[C@@H]1OC[C@H](C[C@@H]2O[C@H]2[C@@H](C)[C@H](C)O)[C@@H](O)[C@H]1O
active: CP269 0.239 µM

CC(CN(C)C)CN1c2ccccc2Sc2ccc(C(F)(F)F)cc21 (stereo unspecified)
active: CP286 11.2 µM
inactive: CP266

CCc1ncnc2cc(OC)c(OC)cc12
inactive: all assays above

C[C@]12CCC(=O)C[C@@H]1CC[C@@H]1[C@@H]2CC[C@]2(C)C=CC[C@@H]12
not listed: CP286
inactive: all other assays above

O=[N+]([O-])c1c(Cl)cccc1-c1c[nH]cc1Cl
inactive: all assays above

Cn1c(O)c(N=NC(N)=S)c2ccccc21
inactive: CP266 | CP268 | CP269 | CP297

CC(=O)Nc1ccc(NC(=S)NC(=O)c2ccc(C(C)(C)C)cc2)cc1
not listed: CP265 | CP286
inactive: all other assays above

NC(N)=NCC1COc2ccccc2O1 (stereo unspecified)
inactive: CP265 | CP291

O=C(CCCN1CCC(C(=O)c2ccc(F)cc2)CC1)c1ccc(F)cc1
inactive: CP262 | CP265 | CP266 | CP297

CCCC(CCC)C(=O)OC1C[C@H]2CC[C@@H](C1)[N+]2(C)C (stereo partly specified)
inactive: CP266
active: CP265 8.91 µM

CN1CCCC(CN2c3ccccc3Sc3ccccc32)C1 (stereo unspecified)
inactive: CP262 | CP265 | CP266 | CP297 | CP305

Cc1nc(NS(=O)(=O)c2ccc(N)cc2)nc(C)c1Br
not listed: CP262
inactive: all other assays above

O=c1n(CC2CO2)c(=O)n(CC2CO2)c(=O)n1CC1CO1 (stereo unspecified)
inactive: CP266 | CP269

Cc1c(C)c2c(c(C)c1OC(=O)CCC(=O)O)CC[C@@](C)(CCC[C@H](C)CCC[C@H](C)CCCC(C)C)O2
not listed: CP286 | CP266
inactive: all other assays above

CCCCC[C@H](O)/C=C/[C@H]1[C@H](O)CC(=O)[C@@H]1C/C=C\CCCC(=O)O
inactive: all assays above

CC[C@H]1OC(=O)[C@H](C)[C@@H](O[C@H]2C[C@@](C)(OC)[C@@H](O)[C@H](C)O2)[C@H](C)[C@@H](O[C@@H]2O[C@H](C)C[C@H](N(C)C)[C@H]2O)[C@](C)(O)C[C@@H](C)CN(C)[C@H](C)[C@@H](O)[C@]1(C)O
active: CP265 10 µM | CP269 1.51 µM | CP286 3.98 µM | CP297 5.36 µM

CCCCC[C@H](O)/C=C/[C@@H]1[C@H]2C/C(=C/CCCC(=O)O)O[C@H]2C[C@H]1O
inactive: all assays above

O=C(c1cc2ccccc2o1)N1CCN(Cc2ccccc2)CC1
active: CP265 8.91 µM
inactive: CP266 | CP305

O=c1[nH]c(=O)n([C@H]2C[C@H](O)[C@@H](CO)O2)cc1/C=C/Br
inactive: all assays above

CCC(C(=O)NC(N)=O)c1ccccc1 (stereo unspecified)
inactive: all assays above

C[C@@](Cc1ccc(O)c(O)c1)(NN)C(=O)O
inactive: all assays above

Oc1cccc(O)c1O
inactive: CP266

CNC(=O)[C@H](Cc1c[nH]c2ccccc12)NC(=O)[C@@H](CC(=O)NO)CC(C)C
inactive: CP291

CC(C)NCC(O)COc1ccccc1-n1cccc1 (stereo unspecified)
not listed: CP297
inactive: all other assays above
